From PubChem BioAssay
Active and inactive are the calls of the source.

What was measured:
[1] = binders of probe aFSTL3 on microarray, primary screen, stem cell growth factor project, biochemical, small-molecule microarray, fluorescence 635/667 (AID 1064); details: higher = more signal;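 further: measures binding of the biotinylated anti-FSTL3 antibody to printed compounds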
[2] = binders from COS7 lysate, DM2A8 probe, primary screen, torsin A project, cell lysate, small-molecule microarray, fluorescence 635/667 (AID 1065); details: higher = more signal, COS7 lysate expressing mutant human TOR1A
[3] = binders of probe aFGF2 on microarray, primary screen, stem cell growth factor project, biochemical, small-molecule microarray, fluorescence 635/667 (AID 1067); details: higher = more signal;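 further: measures binding of biotinylated aFGF2 protein to printed compounds on slides; z-score merges feature fluorescence and signal-to-noise across triplicate slides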
[4] = binders of probe aFGF10 on microarray, primary screen, stem cell growth factor project, biochemical, small-molecule microarray, fluorescence 635/667 (AID 1071); details: higher = more signal;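 further: score merges 667 nm spot intensity and signal to noise from triplicate slides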
[5] = molecular target: Neurogenic locus notch homolog protein 2 (Homo sapiens) (UniProt Q04721); test: Notch2 binders on small-molecule microarrays, primary screen, biochemical, small-molecule microarray, 635 nm fluorescence, stem cell growth factors (AID 1073); details: Notch2 binding, higher = more signal
[6] = molecular target: Pro-neuregulin-1, membrane-bound isoform (Homo sapiens) (UniProt Q02297); test: NRG1 binders on small-molecule microarrays, primary screen, psychiatric disease protein project, biochemical, small-molecule microarray, fluorescence 635/667 (AID 1075); details: NRG1 binding, 635 nm fluorescence, higher = more signal;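 further: score combines 667 nm spot fluorescence with signal to noise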
[7] = test system: Neuregulin-1 EGF-like domain; test: binders of neuregulin-1 EGF-like domain, primary screen, biochemical, small-molecule microarray, 635 nm fluorescence (AID 1081); details: small-molecule microarray binding, higher = more signal;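 further: binding of the protein to compounds printed on small-molecule microarray slides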
[8] = FRG1 promoter luciferase signal modulators, primary screen, FRG1 inhibition for FSHD, cell-based, C2C12 myotubes, firefly/Renilla luciferase, luminescence (AID 1084); details: higher = more signal, called active from +8 up or from −8 down
[9] = binders of probe aFST on microarray, primary screen, stem cell growth factor project, biochemical, small-molecule microarray, fluorescence 635/667 (AID 1086); details: higher = more signal;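 further: score merges 667 nm fluorescence with signal-to-noise of each printed compound spot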
[10] = binders of probe aHhip on microarray, primary screen, stem cell growth factor project, biochemical, small-molecule microarray, fluorescence 635/667 (AID 1087); details: higher = more signal;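 further: score merges spot fluorescence at 667nm with spot signal to noise ratio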
[11] = test system: PRMT1 (protein arginine N-methyltransferase 1); test: PRMT1 binders on small-molecule microarrays, primary screen, biochemical, small-molecule microarray, 635 nm fluorescence (AID 1088); details: small-molecule microarray binding, higher = more signal;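 further: binding of Prmt1 protein to compounds spotted on small-molecule microarray slides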
[12] = yeast growth modulation, basal conditions, primary screen, YJM789 clinical isolate, OD600, 24 h (AID 1089);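 further: growth of clinical yeast isolate S. cerevisiae YJM 789 seeded 1000 cells per well; test concentration not given here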; details: S. cerevisiae YJM789 growth, higher = more signal, called active from +8 up or from −8 down
[13] = fission yeast growth modulation, primary screen, strain 972, OD600, 24 h, no modulator (AID 1090);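 further: basal condition with compound alone and no growth modifier present; test concentration not given here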; details: S. pombe 972 growth, higher = more signal, called active from +8 up or from −8 down
[14] = S. cerevisiae growth modulation with rapamycin, primary screen, strain BY4716, OD600, 96 h (AID 1091); details: higher = more signal, called active from +8 up or from −8 down; further: test concentration not given here
[15] = molecular target: Torsin-1A-interacting protein 2 (Homo sapiens) (UniProt Q8NFQ8); test: LULL1 binders on small-molecule microarray, primary screen, cell lysate, human LULL1 lysate, 635/667 nm fluorescence (AID 1092); details: hLULL1 lysate binding, 635 nm fluorescence, higher = more signal;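 further: probe is lysate of COS7 cells overexpressing human LULL1; score merges per-feature 667 nm fluorescence with signal-to-noise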
[16] = E. coli growth modulation, two-sided OD650, primary screen, E. coli filamentation project, strain DRC41, 24 h (AID 1093); details: OD650, 24 h, higher = more signal, called active from +8 up or from −8 down;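 further: MC1000 strain lacking acrAB efflux and sulA so SOS filamentation is blocked; test concentration not given here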
[17] = small-molecule microarray binders of probe aLefty2, primary screen, biochemical, biotinylated probe, 635/667 nm fluorescence (AID 1094); details: higher = more signal;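 further: score merges spot fluorescence near 667 nm with spot signal-to-noise ratio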
[18] = test system: Noggin (protein binding on small-molecule microarray); test: Noggin binders on small-molecule microarray, primary screen, biochemical, 635/667 nm fluorescence (AID 1095); details: 635 nm fluorescence, higher = more signal;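 further: score merges 667 nm feature fluorescence with signal to noise over triplicate slides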
[19] = molecular target: Neurogenic locus notch homolog protein 3 (Homo sapiens) (UniProt Q9UM47); test: NOTCH3 binders on small-molecule microarray, primary screen, biochemical, 635/667 nm fluorescence (AID 1096); details: NOTCH3 binding, 635 nm fluorescence, higher = more signal
[20] = small-molecule microarray binders of probe aEGFR, primary screen, biochemical, biotinylated probe, 635/667 nm fluorescence (AID 1097); details: higher = more signal;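 further: probe is a biotinylated anti-EGFR antibody binding compounds printed on slides; score combines fluorescence near 667 nm and signal to noise of each spot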

Chain of Torsin-1A-interacting protein 2 (Homo sapiens) (Q8NFQ8 whole entry, looked up): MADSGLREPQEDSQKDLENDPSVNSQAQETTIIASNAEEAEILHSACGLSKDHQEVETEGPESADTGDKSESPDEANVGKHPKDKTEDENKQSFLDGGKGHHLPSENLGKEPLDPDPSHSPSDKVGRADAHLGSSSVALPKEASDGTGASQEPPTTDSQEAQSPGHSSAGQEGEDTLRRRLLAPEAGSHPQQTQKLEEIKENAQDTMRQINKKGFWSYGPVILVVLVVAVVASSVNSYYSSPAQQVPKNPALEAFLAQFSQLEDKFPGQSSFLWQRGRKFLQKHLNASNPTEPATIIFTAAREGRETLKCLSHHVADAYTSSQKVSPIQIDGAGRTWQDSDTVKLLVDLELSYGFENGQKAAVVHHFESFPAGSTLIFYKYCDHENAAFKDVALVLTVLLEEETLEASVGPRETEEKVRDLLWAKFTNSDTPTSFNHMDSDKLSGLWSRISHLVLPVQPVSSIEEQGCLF
Chain of Neurogenic locus notch homolog protein 3 (Homo sapiens) (Q9UM47 whole entry, looked up): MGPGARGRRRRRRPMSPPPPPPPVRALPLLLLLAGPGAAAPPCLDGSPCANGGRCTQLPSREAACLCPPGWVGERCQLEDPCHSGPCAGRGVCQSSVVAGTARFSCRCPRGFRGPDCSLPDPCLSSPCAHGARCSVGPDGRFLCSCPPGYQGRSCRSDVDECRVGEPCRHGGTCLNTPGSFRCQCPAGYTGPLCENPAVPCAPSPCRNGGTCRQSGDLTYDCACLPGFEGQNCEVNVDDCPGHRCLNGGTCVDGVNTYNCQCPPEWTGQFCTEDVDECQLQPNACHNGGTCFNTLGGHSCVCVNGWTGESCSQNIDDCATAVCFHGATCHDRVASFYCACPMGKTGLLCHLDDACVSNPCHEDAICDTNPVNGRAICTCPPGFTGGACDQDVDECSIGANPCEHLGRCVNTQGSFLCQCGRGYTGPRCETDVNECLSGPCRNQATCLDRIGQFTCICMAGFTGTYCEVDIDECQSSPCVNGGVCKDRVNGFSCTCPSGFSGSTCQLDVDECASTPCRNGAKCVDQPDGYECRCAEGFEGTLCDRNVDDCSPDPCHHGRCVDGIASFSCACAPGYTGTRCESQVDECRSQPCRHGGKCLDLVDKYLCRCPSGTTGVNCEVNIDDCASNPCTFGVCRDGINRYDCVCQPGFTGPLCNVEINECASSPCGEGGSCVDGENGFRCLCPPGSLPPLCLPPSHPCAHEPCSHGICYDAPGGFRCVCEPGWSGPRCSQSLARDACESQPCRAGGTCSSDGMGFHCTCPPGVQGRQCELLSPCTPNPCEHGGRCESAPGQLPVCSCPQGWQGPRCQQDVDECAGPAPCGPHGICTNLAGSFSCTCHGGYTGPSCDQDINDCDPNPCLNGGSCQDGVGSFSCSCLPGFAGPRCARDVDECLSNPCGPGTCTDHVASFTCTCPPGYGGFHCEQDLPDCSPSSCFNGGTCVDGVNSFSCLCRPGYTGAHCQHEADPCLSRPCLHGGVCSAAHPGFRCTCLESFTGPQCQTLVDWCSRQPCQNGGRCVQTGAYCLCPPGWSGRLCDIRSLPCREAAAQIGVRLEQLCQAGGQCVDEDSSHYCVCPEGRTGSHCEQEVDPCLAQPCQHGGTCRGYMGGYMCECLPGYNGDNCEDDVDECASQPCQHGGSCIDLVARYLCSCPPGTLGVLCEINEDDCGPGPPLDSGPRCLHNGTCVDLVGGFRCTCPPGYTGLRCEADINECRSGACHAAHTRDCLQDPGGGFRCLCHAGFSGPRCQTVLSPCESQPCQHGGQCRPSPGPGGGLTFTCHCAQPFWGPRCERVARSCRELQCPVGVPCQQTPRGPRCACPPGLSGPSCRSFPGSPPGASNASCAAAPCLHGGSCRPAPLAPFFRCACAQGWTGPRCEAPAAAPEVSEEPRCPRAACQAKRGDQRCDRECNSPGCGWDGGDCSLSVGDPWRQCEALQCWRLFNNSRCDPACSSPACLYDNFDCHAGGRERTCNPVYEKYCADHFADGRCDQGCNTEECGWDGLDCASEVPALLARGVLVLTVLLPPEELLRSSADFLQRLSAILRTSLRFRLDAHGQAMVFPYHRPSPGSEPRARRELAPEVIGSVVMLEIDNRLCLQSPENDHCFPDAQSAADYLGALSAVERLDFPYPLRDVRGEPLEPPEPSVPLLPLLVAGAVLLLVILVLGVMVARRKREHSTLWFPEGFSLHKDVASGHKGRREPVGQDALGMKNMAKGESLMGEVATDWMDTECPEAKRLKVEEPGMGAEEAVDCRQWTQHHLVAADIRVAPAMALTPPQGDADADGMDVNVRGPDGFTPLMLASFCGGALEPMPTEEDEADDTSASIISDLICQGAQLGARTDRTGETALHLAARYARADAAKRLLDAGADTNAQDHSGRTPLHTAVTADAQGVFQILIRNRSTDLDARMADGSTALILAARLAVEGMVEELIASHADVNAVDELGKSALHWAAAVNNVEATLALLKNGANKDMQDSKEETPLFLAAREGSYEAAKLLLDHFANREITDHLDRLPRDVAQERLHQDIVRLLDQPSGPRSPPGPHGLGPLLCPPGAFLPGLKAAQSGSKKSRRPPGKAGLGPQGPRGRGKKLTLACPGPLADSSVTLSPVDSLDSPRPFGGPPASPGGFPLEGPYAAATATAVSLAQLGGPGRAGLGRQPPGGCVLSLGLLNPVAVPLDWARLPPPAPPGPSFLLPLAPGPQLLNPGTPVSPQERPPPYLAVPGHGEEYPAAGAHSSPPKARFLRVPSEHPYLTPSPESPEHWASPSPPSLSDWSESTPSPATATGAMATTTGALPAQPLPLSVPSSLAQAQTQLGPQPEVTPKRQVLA
Chain of Pro-neuregulin-1, membrane-bound isoform (Homo sapiens) (Q02297 whole entry, looked up, the tested form may be a part, canonical isoform): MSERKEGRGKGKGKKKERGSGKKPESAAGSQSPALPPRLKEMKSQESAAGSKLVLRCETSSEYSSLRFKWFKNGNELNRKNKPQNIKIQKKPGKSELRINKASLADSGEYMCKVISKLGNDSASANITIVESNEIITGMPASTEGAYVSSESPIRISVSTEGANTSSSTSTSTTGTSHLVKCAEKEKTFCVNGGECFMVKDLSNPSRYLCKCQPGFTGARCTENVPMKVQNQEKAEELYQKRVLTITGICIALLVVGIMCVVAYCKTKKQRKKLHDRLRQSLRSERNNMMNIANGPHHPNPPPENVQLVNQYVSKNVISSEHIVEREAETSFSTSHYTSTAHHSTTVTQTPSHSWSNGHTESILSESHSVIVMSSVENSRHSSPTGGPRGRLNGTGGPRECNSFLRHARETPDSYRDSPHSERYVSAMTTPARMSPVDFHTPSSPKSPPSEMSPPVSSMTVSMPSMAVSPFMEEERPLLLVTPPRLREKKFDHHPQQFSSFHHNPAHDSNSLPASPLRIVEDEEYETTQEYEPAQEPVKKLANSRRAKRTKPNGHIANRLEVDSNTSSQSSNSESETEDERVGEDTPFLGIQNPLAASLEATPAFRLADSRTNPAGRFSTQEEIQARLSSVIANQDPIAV

Row | SMILES | composite z-score [1] | composite z-score [2] | composite z-score [3] | composite z-score [4] | composite z-score [5] | composite z-score [6] | composite z-score [7] | z-score [8] | composite z-score [9] | composite z-score [10] | composite z-score [11] | z-score [12] | z-score [13] | z-score [14] | composite z-score [15] | z-score [16] | composite z-score [17] | composite z-score [18] | composite z-score [19] | composite z-score [20]
1 | CCOC(=O)[C@H](CC(C)C)NC(=O)CCC1CC(OC(=O)NCCc2ccc(F)cc2)CC2(CCCC(COC(=O)NCCOc3ccccc3)O2)O1 (stereo not given in full) | -0.715 | -0.409 | -0.0909 | 0.704 | 1.25 | 0.996 | 1.24 | 1.99 (inactive) | 0.283 | -0.374 | 1.56 | 0.407 (inactive) | 0.374 (inactive) | -0.445 (inactive) | 2.21 | -0.552 (inactive) | -0.0965 | 0.676 | 1.11 | -0.0828
2 | COC(=O)CC=C[C@@H](C)[C@@H](C=NOC[C@@H](O)[C@H]1O[C@@H]2OC(C)(C)O[C@@H]2[C@H]1O)NS(=O)(=O)c1ccc(C)cc1 | -0.383 | 0.746 | -0.171 | 0.347 | 0.463 | -0.0399 | -0.124 | 0.703 (inactive) | 0.155 | -0.641 | 0.601 | -0.684 (inactive) | -0.137 (inactive) | -0.408 (inactive) | 0.308 | 0.445 (inactive) | 0.0528 | 0.974 | 0.638 | -0.0553
3 | COC(=O)CC=C[C@@H](C)[C@@H](C=NOC[C@H]1O[C@H](c2ccccc2)C=C[C@@H]1Oc1ccc(OC)cc1)NS(=O)(=O)c1ccc(C)cc1 | 0.577 | -0.564 | -0.127 | -1.06 | -0.766 | -0.754 | -1.29 | -0.461 (inactive) | -0.0763 | -0.0645 | -1.27 | 0.0204 (inactive) | 0.321 (inactive) | -0.382 (inactive) | -0.744 | -0.513 (inactive) | -0.0785 | -0.882 | -0.939 | -0.195
4 | CC=CC1=C(CO)C(=O)[C@@H]2O[C@@H]2C1=O | -0.538 | -0.45 | -0.093 | 0.0736 | -0.126 | -0.719 | 0.687 | -0.078 (inactive) | -0.212 | -0.0994 | 0.114 | -0.767 (inactive) | -0.738 (inactive) | -0.624 (inactive) | -1.02 | 0.199 (inactive) | -0.199 | 1.58 | 0.406 | 0.0083
5 | CC(C)CCN1CCc2nc(COc3ccccc3)c3c(c2C1)CO[C@@H](C)C3 | 0.188 | 0.369 | -0.0819 | 0.0995 | -0.0065 | 0.385 | 0.135 | 0.0476 (inactive) | 0.138 | 0.0623 | 0.0135 | 0.377 (inactive) | -0.438 (inactive) | -0.531 (inactive) | 1.25 | 1.17 (inactive) | 0.111 | -0.0126 | -0.149 | -0.123
6 | CCCCC#C[C@@H]1C=C[C@H](Oc2cc(OC)c(OC)c(OC)c2)[C@@H](COC(=O)OCC)O1 | -0.682 | -0.0561 | -0.116 | -0.0152 | -0.526 | -0.158 | -0.365 | -0.214 (inactive) | -0.311 | 0.141 | 0.314 | 0.635 (inactive) | -2.19 (inactive) | 0.398 (inactive) | -0.16 | 0.934 (inactive) | -0.209 | 0.229 | -0.208 | -0.162
7 | CC(C)CON=C1C[C@@H](O)[C@@H](O)[C@@H]2[C@@H]3C(=O)N(C[C@@H]4CCCO4)C(=O)[C@@H]3CC[C@@H]12 | -0.308 | -0.0385 | -0.132 | 0.0654 | -0.489 | -0.672 | -0.321 | -0.108 (inactive) | -0.271 | -0.0994 | 0.242 | -1.49 (inactive) | 0.283 (inactive) | -0.625 (inactive) | 1.38 | 1.27 (inactive) | -0.209 | 0.262 | -0.435 | -0.22
8 | COc1cccc([C@H]2Oc3ccc(OC)cc3C(=NOC[C@@H](O)[C@H]3O[C@@H]4OC(C)(C)O[C@@H]4[C@H]3O)[C@@H]2O)c1 | -0.117 | 0.146 | -0.0533 | 0.289 | 0.533 | -0.242 | 0.54 | 5.07 (inactive) | 0.149 | -0.194 | 0.775 | -0.797 (inactive) | -2.21 (inactive) | -1.62 (inactive) | 0.347 | 0.932 (inactive) | -0.0616 | 0.449 | 0.456 | 0.0746
9 | CO[C@@H]1COC(=O)[C@@H](C)COC(=O)[C@@H](C)NC(=O)CC=C[C@@H]1C | -0.538 | 0.544 | -0.133 | 0.231 | 0.198 | -0.308 | 0.675 | 0.156 (inactive) | -0.235 | -0.342 | 1.55 | -2.2 (inactive) | -1.61 (inactive) | -2.47 (inactive) | -0.963 | -0.801 (inactive) | -0.154 | 1.6 | -0.0403 | -0.0041
10 | CC(C)CON=C1C[C@@H](O)[C@@H](O)[C@@H]2[C@@H]3C(=O)N(c4ccc(F)cc4F)C(=O)[C@@H]3CC[C@H]12 | -0.337 | 1.29 | -0.214 | 0.269 | 0.737 | 0.668 | 1.23 | -0.858 (inactive) | 0.803 | 0.111 | 1.55 | -0.254 (inactive) | -0.59 (inactive) | -0.337 (inactive) | 1.63 | -0.385 (inactive) | -0.304 | 0.409 | 1.08 | -0.0512
